# Where a name gives a salt, the structure may show the parent alone.
# What was measured:
# Conditions in all cases: treatment time: 24 h
# [1] = tested on: A549-ACTB-RAB5A; assay: lowest phenotypically active concentration; higher = less potent
# Method in brief: (§1)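 After 24 h at 0.3, 1, 3 or 9 µM, with four wells per treatment, fifteen gene-edited A549, HepG2 and WPMY1 reporter lines carrying BFP, GFP and RFP/FusionRed were imaged live. Each well's live-cell features were expressed relative to solvent control wells. Deviation required ≥3 of 4 wells past the 95th percentile of control Euclidean distances, and reproducibility a median replicate Pearson correlation over the 95th percentile of non-replicates. Phenotypic activity rested on both.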
# [2] = tested on: A549-GM130-SQSTM1; assay: as above
# Method in brief: as §1
# [3] = tested on: WPMY1-GM130-SQSTM1; assay: as above
# Method in brief: as §1
# [4] = tested on: A549-ACTB-RAB5A; assay: phenotypically active (imaging signature differs from DMSO and reproducible) at any of 0.3-9 uM (binary (1 = active, 0 = inactive)); higher = active
# Method in brief: as §1
# [5] = tested on: A549-CANX-COX4; assay: as above
# Method in brief: as §1
# [6] = tested on: A549-GM130-SQSTM1; assay: as above
# Method in brief: as §1
# [7] = tested on: A549-TP53BP1-CLTA; assay: as above
# Method in brief: as §1
# [8] = tested on: A549-TUBA1B-RELA; assay: as above
# Method in brief: as §1
# [9] = tested on: HepG2-ACTB-RAB5A; assay: as above
# Method in brief: as §1
# [10] = tested on: HepG2-CANX-COX4; assay: as above
# Method in brief: as §1
# [11] = tested on: HepG2-GM130-SQSTM1; assay: as above
# Method in brief: as §1
# [12] = tested on: HepG2-TP53BP1-CLTA; assay: as above
# Method in brief: as §1
# [13] = tested on: HepG2-TUBA1B-RELA; assay: as above
# Method in brief: as §1
# [14] = tested on: WPMY1-ACTB-RAB5A; assay: as above
# Method in brief: as §1
# [15] = tested on: WPMY1-CANX-COX4; assay: as above
# Method in brief: as §1
# [16] = tested on: WPMY1-GM130-SQSTM1; assay: as above
# Method in brief: as §1
# [17] = tested on: WPMY1-TP53BP1-CLTA; assay: as above
# Method in brief: as §1
# [18] = tested on: WPMY1-TUBA1B-RELA; assay: as above
# Method in brief: as §1
# [19] = tested on: HepG2-ACTB-RAB5A; assay: lowest phenotypically active concentration; higher = less potent
# Method in brief: as §1
# [20] = tested on: A549-TUBA1B-RELA; assay: as above
# Method in brief: as §1
Structure (SMILES),lowest phenotypically active concentration [1] [µM],lowest phenotypically active concentration [2] [µM],lowest phenotypically active concentration [3] [µM],phenotypically active [4],phenotypically active [5],phenotypically active [6],phenotypically active [7],phenotypically active [8],phenotypically active [9],phenotypically active [10],phenotypically active [11],phenotypically active [12],phenotypically active [13],phenotypically active [14],phenotypically active [15],phenotypically active [16],phenotypically active [17],phenotypically active [18],lowest phenotypically active concentration [19] [µM],lowest phenotypically active concentration [20] [µM]
COc1ccccc1C(=O)Nc1cc2c(cc1N1CCCC1)n(C)c(=O)n2C,9,9,9,1 (active),0 (inactive),1 (active),0 (inactive),0 (inactive),0 (inactive),0 (inactive),0 (inactive),0 (inactive),0 (inactive),1 (active),0 (inactive),1 (active),0 (inactive),0 (inactive),,
O=c1cc(-c2ccccc2)oc2cc(O)cc(O)c12 [Chrysin],9,9,,1 (active),0 (inactive),1 (active),0 (inactive),0 (inactive),0 (inactive),0 (inactive),0 (inactive),0 (inactive),0 (inactive),0 (inactive),1 (active),0 (inactive),1 (active),0 (inactive),,
CCc1nc(-c2cccc(C)c2)c(-c2ccnc(NC(=O)c3ccccc3)c2)s1,9,9,,1 (active),0 (inactive),1 (active),0 (inactive),0 (inactive),1 (active),1 (active),1 (active),1 (active),1 (active),1 (active),0 (inactive),0 (inactive),0 (inactive),1 (active),9,
CC1CNCCN1S(=O)(=O)c1cccc2cnccc12 (stereo not given) [H-7 dihydrochloride],9,9,9,1 (active),0 (inactive),1 (active),0 (inactive),0 (inactive),0 (inactive),1 (active),1 (active),0 (inactive),1 (active),1 (active),1 (active),1 (active),0 (inactive),1 (active),,
Nc1ncnc2c1c(-c1ccc(Oc3ccccc3)cc1)nn2C1CCCC1,9,9,,1 (active),0 (inactive),1 (active),0 (inactive),1 (active),0 (inactive),0 (inactive),0 (inactive),0 (inactive),0 (inactive),0 (inactive),0 (inactive),0 (inactive),1 (active),0 (inactive),,3
O=C(Nc1ccc(CN2CCOCC2)cc1)c1ccc(-c2cccc(Cl)c2)o1,9,,,1 (active),0 (inactive),0 (inactive),0 (inactive),1 (active),0 (inactive),0 (inactive),0 (inactive),0 (inactive),1 (active),0 (inactive),0 (inactive),0 (inactive),0 (inactive),0 (inactive),,9
COc1cc2nccc(Oc3ccc(NC(=O)C4(C(=O)Nc5ccc(F)cc5)CC4)cc3)c2cc1OC,3,3,,1 (active),0 (inactive),1 (active),0 (inactive),1 (active),0 (inactive),0 (inactive),0 (inactive),0 (inactive),0 (inactive),1 (active),0 (inactive),0 (inactive),0 (inactive),0 (inactive),,≤ 0.3
CC(C)c1nc(CN(C)C(=O)N[C@H](C(=O)N[C@@H](Cc2ccccc2)C[C@H](O)[C@H](Cc2ccccc2)NC(=O)OCc2cncs2)C(C)C)cs1 [ritonavir],9,9,,1 (active),0 (inactive),1 (active),0 (inactive),0 (inactive),0 (inactive),0 (inactive),1 (active),0 (inactive),0 (inactive),0 (inactive),0 (inactive),0 (inactive),0 (inactive),0 (inactive),,
O=C1c2c(O)cccc2Cc2cccc(O)c21 [anthralin],9,9,9,1 (active),0 (inactive),1 (active),0 (inactive),0 (inactive),0 (inactive),0 (inactive),0 (inactive),0 (inactive),0 (inactive),1 (active),0 (inactive),1 (active),0 (inactive),1 (active),,
NC(=O)[C@@H](CCC(F)(F)F)N(Cc1ccc(-c2ncon2)cc1F)S(=O)(=O)c1ccc(Cl)cc1 [avagacestat],9,,,1 (active),0 (inactive),0 (inactive),0 (inactive),0 (inactive),1 (active),0 (inactive),0 (inactive),0 (inactive),0 (inactive),0 (inactive),0 (inactive),0 (inactive),0 (inactive),0 (inactive),9,
Nc1cc(N)c(N)cc1N [FAK Inhibitor 14],3,9,3,1 (active),0 (inactive),1 (active),0 (inactive),1 (active),0 (inactive),0 (inactive),0 (inactive),1 (active),1 (active),1 (active),1 (active),1 (active),1 (active),1 (active),,3

# From the supplement of paper PMC7411054
